Screening data: PubChem BioAssay, several laboratories
Vif inh: HIV Vif self-association inhibitors, primary screen, imaging, HEK293T, single point. HEK293T cells, Vif self-association by quenched fluorescence, 24 h. inhibition, % at 7.49 µM. hit rate 0.35% among 340,000. AID 602346, 2012; in the data active means inhibition above about 50%, passing the limit was not always enough; inconclusive means no clear call, values can overlap the other calls; inactive means below about 31%
ABCB6 inh MLPCN: ABCB6 transporter inhibitors, primary screen, K562-ABCB6 cells, flow cytometry, MLPCN library; ATP-binding cassette sub-family B member 6 (Homo sapiens), Q9NP58; K562-ABCB6 porphyrin accumulation, 1 h; hits give low values; fluorescence ratio to DMSO, % at 10 µM; hit rate 0.19% among 360,000; AID 602162, 2011;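 active means fluorescence ratio to DMSO below 75%, the collection mean minus 3 SD; inconclusive means too few cells collected in the well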;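 further: signal is porphyrin accumulated inside mitochondria; 100% equals median channel fluorescence of DMSO control wells; lower ratio means ABCB6 inhibition with less porphyrin fluorescence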
Target sequence (Q9NP58 whole entry, looked up): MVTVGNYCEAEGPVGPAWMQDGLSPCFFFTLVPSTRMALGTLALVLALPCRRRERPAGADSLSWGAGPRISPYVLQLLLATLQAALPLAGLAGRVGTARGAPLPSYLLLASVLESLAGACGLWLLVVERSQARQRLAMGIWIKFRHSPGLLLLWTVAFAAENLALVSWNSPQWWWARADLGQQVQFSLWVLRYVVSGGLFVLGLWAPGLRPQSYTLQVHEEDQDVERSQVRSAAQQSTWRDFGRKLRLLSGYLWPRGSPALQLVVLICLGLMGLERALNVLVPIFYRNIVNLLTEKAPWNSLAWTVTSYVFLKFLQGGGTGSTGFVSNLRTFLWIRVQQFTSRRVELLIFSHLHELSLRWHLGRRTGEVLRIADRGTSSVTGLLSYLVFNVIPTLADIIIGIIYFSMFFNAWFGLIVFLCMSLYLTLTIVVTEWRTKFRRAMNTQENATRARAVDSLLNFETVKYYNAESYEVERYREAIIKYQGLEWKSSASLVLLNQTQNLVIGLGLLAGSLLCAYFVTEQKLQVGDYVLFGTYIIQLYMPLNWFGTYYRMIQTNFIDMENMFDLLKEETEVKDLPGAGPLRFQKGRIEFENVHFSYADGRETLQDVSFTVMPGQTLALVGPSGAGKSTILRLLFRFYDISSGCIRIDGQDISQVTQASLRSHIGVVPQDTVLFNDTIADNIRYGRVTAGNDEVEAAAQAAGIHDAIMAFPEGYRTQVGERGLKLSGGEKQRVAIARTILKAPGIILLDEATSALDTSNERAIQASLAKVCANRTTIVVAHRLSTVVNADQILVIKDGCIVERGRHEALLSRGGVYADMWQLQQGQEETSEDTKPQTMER
Myeloid diff 2: induction of myeloid progenitor differentiation, primary screen, cell-based, flow cytometry, MLPCN library. AID 624256, 2012. hit rate 1% among 360,000. calls only at 10 µM. ER-HoxA9 myeloid progenitors, lysozyme-GFP differentiation;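 active means normalized GFP-positive differentiation at or above the plate's own cutoff, the solvent-only control mean plus 3 SD; inconclusive means no clear call, values can overlap the other calls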;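 further: cells exposed to compound for four days before flow analysis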
Glyco luc inh: increase of ERlucT glycosylation luciferase signal, primary screen, N-linked glycosylation inhibitor project, D54 ERlucT cells, luminescence, set 2; D54 ERlucT glycosylation luciferase reporter, 24 h; percent of 100 nM tunicamycin response; hit rate 0.23% among 360,000; reporter increase, % at 12.5 µM;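 active means mean luciferase reporter signal, scaled so untreated is 0 and the glycosylation-blocking control 100, at or above a set limit in every replicate; inconclusive means mean reaches the limit but not every replicate does; inactive means mean below the limit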;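 further: luciferase carries N-glycosylation sites so blocking glycosylation raises the light; 0% = median of neutral control wells and 100% = median of 100 nM tunicamycin wells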
RAD54 inh: inhibitors of human RAD54 branch migration, primary screen, biochemical, fluorescence, single point | DNA repair and recombination protein RAD54-like (Homo sapiens), Q92698 | RAD54 Holliday junction branch migration, FAM/BHQ fluorescence | inhibition, % at 10.4 µM | hit rate 0.14% among 360,000;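 active means mean normalized replicate activity at least 40 and at least half of replicates scoring 40 or more; inconclusive means only one of the two criteria met; inactive means mean below 40 and under half of replicates reaching 40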;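 further: 0% = median of neutral control wells and 100% = median of positive control wells; inhibitors cause a drop in the FAM fluorescence signal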
The depositor's hits bear a star; i = inactive; u = inconclusive; x = not tested or not shown; + = active, no number. Most compounds without a hit are left out; they make up all but 1.6% or so of the library.

SMILES | Vif inh | ABCB6 inh MLPCN | Myeloid diff 2 | Glyco luc inh | RAD54 inh
CN1CCN(CC(=O)NC2CCCCC2)CC1 | 92* | 85 | i | -1 | -12
COc1ccc2c(c1)C(SCC(=O)NCCc1ccc(Cl)cc1)CC(C)(C)O2 (stereo unspecified) | -4 | 104 | + | -2 | 5
COC(=O)NNC(=O)/C=C/c1ccccc1 | 2 | 101 | i | 0 | x
COc1ccc(NC(=O)Nc2ccc3c(c2)C(=O)N([C@H](C)CO)C[C@@H](C)[C@@H](CN(C)S(=O)(=O)c2ccc(F)cc2)O3)cc1 | x | x | x | x | 2
COc1ccc(NC(=O)Nc2ccc3c(c2)[C@@H]2C[C@H](CC(=O)NCc4ccccn4)O[C@H](CO)[C@@H]2O3)cc1 | x | x | x | x | 9
Cc1ccc(F)c(S(=O)(=O)NC(=O)C2(C)CCN2C(=O)Cc2ccc(Cl)cc2Cl)c1 (stereo unspecified) | 2 | 98 | i | -1 | -1
CO[C@H]1CN(C)C(=O)c2ccc(NC(C)=O)cc2OC[C@@H](C)N(Cc2ccccc2C(=O)O)C[C@@H]1C | x | x | x | x | -14
CN1C(=O)S/C(=C\c2ccccc2OCc2ccc(C(=O)O)cc2)C1=O | -3 | 97 | i | -2 | x
O=C(COc1ccc(S(=O)(=O)N2CCOCC2)cc1)NC1CC1 | 52* | 98 | i | 1 | 3
COc1cccc(-c2nc(C(N)=O)c3[nH]c(=O)n(-c4cccc(Cl)c4)c3n2)c1OC | 13 | 98 | i | 3 | 5
Nc1cccc(-c2cc3ccccc3oc2=O)c1 | -2 | 98 | i | -9 | -6
CS(=O)(=O)N1[C@@H]2c3ccc(C4=CCCC4)c(=O)n3C[C@@H]2[C@@H](CO)[C@@H]1C(=O)NCCc1ccncc1 | x | x | x | x | 2
O=C(C[C@H]1CC[C@@H]2[C@H](COC[C@@H](O)CN2S(=O)(=O)c2ccccc2Cl)O1)NCc1ccccc1Cl | x | x | x | x | -11
Cn1nnnc1SCc1ccc(C(=O)Nc2ccc(Br)cc2)cc1 | 81* | 103 | i | -8 | 6
CC(=O)N1CCCc2ccc(NS(=O)(=O)c3ccc(C)c(C)c3)cc21 | -6 | 93 | + | -1 | -4
COc1ccc([C@H]2C(C#N)=C([S-])N[C@](C)(O)[C@@H]2[n+]2ccccc2)cc1 | 2 | 107 | + | -1 | -13
COc1ccc(S(=O)(=O)Nc2ccc3c(c2)C(=O)N([C@H](C)CO)C[C@H](C)[C@@H](CN(C)S(=O)(=O)c2c(C)noc2C)OCCCC[C@H](C)O3)cc1 | x | x | x | x | -4
O=C(CCCN1C(=O)/C(=C\c2cccc(Br)c2)SC1=S)Nc1ccc(C(=O)O)cc1 | 77* | 96 | i | -1 | 1
COc1cccc2sc(NNC(=O)C3=COCCO3)nc12 | 4 | 103 | + | 1 | -3
CCOC(=O)C1=C(O)c2ccccc2C(=O)/C1=C\c1ccc(CC)cc1 | -19 | 905 | + | 6 | 4
O=C(C[C@@H]1CC[C@@H]2[C@H](COC[C@@H](O)CN2C(=O)c2ccccc2F)O1)NCc1ccccc1 | x | x | x | x | -25
CCCN1C2CCCC1CC(NC(=O)Nc1cccc(C(C)=O)c1)C2 (stereo unspecified) | -13 | 92 | i | 3 | -5
N#C/C(=C(/O)CCl)c1nc2c(s1)CCc1ccccc1-2 | u | 180 | + | 7 | 0
O=C(NCCc1ccccc1)c1cc(-c2ccco2)on1 | 13 | 100 | i | 48* | 3
CCN(CC)C(=O)c1cccc(-c2csc(C(O)c3ccco3)n2)c1 (stereo unspecified) | 13 | 98 | + | -4 | -9
SMILES | Vif inh | ABCB6 inh MLPCN | Myeloid diff 2 | Glyco luc inh | RAD54 inh
CC(C)CC#Cc1cnc2c(c1)C(=O)N([C@H](C)CO)C[C@@H](C)[C@@H](CN(C)Cc1ccccc1C(=O)O)O2 | x | x | x | x | 3
CCn1cnc2cc(NCc3ccc(OC)cc3)ccc21 | 11 | 100 | i | 1 | -2
CCCC#Cc1ccc2c(c1)O[C@H](CN(C)C)[C@@H](C)CN([C@H](C)CO)S2(=O)=O | x | x | x | x | 0
Cc1cc(/C=C2\SC(=S)NC2=O)c(C)n1C | i | 103 | + | 1 | -1
NC[C@@H]1O[C@H](C23CC4CC(CC(C4)C2)C3)Cc2c1ccc(O)c2O | -3 | 140 | + | -7 | 9
O=C(N[C@@H]1CC[C@@H](CCNC(=O)C2CCC2)O[C@H]1CO)c1ccccn1 | x | x | x | x | -7
COc1ccc(OC)c(NC(=O)CSc2nnc(-c3ccco3)o2)c1 | 4 | 95 | i | 0 | -4
CNC(=O)C[C@@H]1CC[C@H]2[C@@H](COc3ccc(NC(=O)Nc4cccc(F)c4)cc3C(=O)N2C)O1 | x | x | x | x | 6
CCN1C(c2ccccc2)=C(c2ccccc2)S/C1=C/C=C1\SC(=S)N(C)C1=O | -17 | 190 | + | -4 | -3
Cc1cc(C)c2nc(C)cc(N/N=C/c3ccc(O)cc3)c2c1 | -3 | 99 | u | -21 | 119*
COc1ccc(N=C2SCC(=O)N2Cc2ccccc2)cc1 | -1 | 101 | + | -2 | x
CCCc1cc(=O)oc2cc(OCc3cc(OC)c(OC)c(OC)c3)c(Cl)cc12 | 106* | 98 | i | 1 | -4
O=c1[nH]c(=O)n([C@H]2C[C@H](O)[C@@H](CO)O2)cc1Br | 4 | 98 | u | 48* | 0
O=c1cc(-c2cccnc2)oc2c1ccc1ccccc12 | -2 | 104 | i | 9 | 60*
CC(=O)N(C)C[C@H]1Oc2cc(C#CC(C)(C)O)ccc2S(=O)(=O)N([C@H](C)CO)C[C@@H]1C | x | x | x | x | 11
Cc1ccc(NS(=O)(=O)c2cc(-c3n[nH]c(=O)c4ccccc34)ccc2C)cc1 | 10 | 95 | + | 15 | x
CCCCCn1c(NC(=O)c2ccco2)c(S(=O)(=O)c2ccc(C)cc2)c2nc3ccccc3nc21 | x | 109 | + | -1 | -7
C[C@@H]1CN([C@H](C)CO)C(=O)c2cc(NC(=O)Cn3cnnn3)ccc2O[C@@H]1CN(C)C | x | x | x | x | -21
COc1ccc(C)cc1Nc1nc(-c2c[nH]c3ccccc23)cs1 | -3 | 126 | + | 1 | x
COc1ccc(Cc2c(-c3ccc(C)cc3)nc3c(C)cc(Br)cn23)c(C)c1 | x | 98 | i | -1 | -10
COc1ccc2c(ccc[n+]2CC(=O)c2ccc(C)cc2)c1 | 8 | 106 | i | -1 | 0
Cc1cccc(N2C(=O)c3cccc4c(N)ccc(c34)C2=O)c1 | x | 102 | i | 3 | i
